In PubChem BioAssay (NCI):
This is part of a sample that, as a whole, favours compounds with a hit. Of some 83,000 tested, about 20% had one in any assay.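 Growth was measured after 48 h exposure to one concentration of compound in 96-well plates. Values under 10 count as active.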 A number with no mark means an inactive call. Active and inactive are the calls of the source.

Columns and labels:
Assay in all cases: NCI-60 one-dose screen, 48 h (100 = growth as untreated, 0 = no growth, -100 = all killed)
[1] = system: HT29 colon; conditions: 10 µM unless noted
[2] = system: SNB-75 CNS; conditions: 10 µM unless noted
[3] = system: SNB-19 CNS; conditions: 10 µM unless noted
[4] = system: U251 CNS; conditions: 10 µM unless noted
[5] = system: PC-3 prostate; conditions: 10 µM unless noted
[6] = system: SK-MEL-5 melanoma; conditions: 10 µM unless noted
[7] = system: UACC-62 melanoma; conditions: 10 µM unless noted
[8] = system: LOX IMVI melanoma; conditions: 10 µM unless noted
[9] = system: SK-MEL-28 melanoma; conditions: 10 µM
[10] = system: SK-MEL-2 melanoma; conditions: 10 µM unless noted

SMILES	growth [1]	growth [2]	growth [3] [%]	growth [4]	growth [5] [%]	growth [6] [%]	growth [7]	growth [8]	growth [9]	growth [10] [%]
O=C(/C=C/c1ccc(F)cc1)c1ccc(Nc2nc(NCCO)nc(Nc3ccc(Cl)cc3)n2)cc1	22.4%	81.4%	93.4	27%	68	75.4	74.5%	37.3%	86.9%	
Cc1cccc2c(=O)c3c(sc12)c(NCCCNCCO)nc1ccccc13	-24.1% (active)	23.8%	64.7	28.7%	43.6	59	60.2%	-88.2% (active)	32.9%	91.2
Cn1c(=O)n(C)c2cc(CNCCNc3ccnc4cc(Cl)ccc34)ccc21	6.95% (active)	69.6%	89	51.5%	64.2	72.3	-46.8% (active)	9.85% (active)	-36.1% (active)	65.7
O=c1[nH]nnc2c1ncn2C1OC(CO)C(O)C1O (stereo unspecified)	50.4%	44.8%	105	97.7%	50.6	91.8	58%	22.6%	102%	
COc1ccc(/C=C/C(=O)c2ccc3cc(OC)c(OC)cc3c2)cc1OC	6.78% (active)	49.7%	71.9	22.8%	42	36.7	57.6%	6.59% (active)	96.3%	83.6
Cn1cc([C@@H]2Nc3ccc4[nH]ncc4c3[C@H]3[C@H]4CCC(C4)[C@H]32)c(C(F)(F)F)n1	16%	13.1%	50.7	42.5%	52.1	30.5	30.4%	44.2%	62%	21.1
COc1ccc(C(=O)C2CC2c2ccc(Cl)cc2)cc1 (stereo unspecified)	104%	75.6%	117	82.4%	72.5	96.7	84.9%	91.1%	107%	89
COc1cc(-c2c3c(cn2S(=O)(=O)c2ccccc2)-c2nc(N)sc2CC3)cc(OC)c1OC	9% (active)	12.1%	29	25.8%	41.8	14.1	51.1%	38.4%	68.6%	54.3
NCCOc1ccccc1/C=C1\c2ccccc2-c2ccc([N+](=O)[O-])cc21	-59.7% (active)	-5.59% (active)	10.6	-74.1% (active)	36.8	30.1	20.7%	-93.8% (active)	48%	78.3
CNCCNc1nc2ccccc2c2c(=O)c3cccc(OC)c3sc12	-17.5% (active)	26.2%	42	-45.2% (active)	26.1	57.9	44.4%	12.2%	62.3%	
COc1cc2nc(NC3CCC3)nc(NC3CCN(C(C)C)CC3)c2cc1OC	14.5%	46.8%	91	21.5%	58.9	14.5	83.5%	42.9%	38.1%	91.5
O=C(CSc1ccc2nnc(-c3cccc(F)c3)n2n1)Nc1ccc2c(c1)OCO2	99.6%	-22.3% (active)	100	70.3%	40.1	86.1	83.2%	61.1%	79.7%	92.6
COc1cccc(/C=C/C(=O)c2c(C)nc3ccccc3c2/C=C/c2ccccc2)c1OC	2.64% (active)	9.19% (active)	36.3	24%	43.3	32.3	28.5%	-59.4% (active)	44.8%	32.3
Nc1nc(-c2cnccn2)nn1-c1nc2ccccc2s1	99.7%	96.4%	98.2	93.5%	99.4	92.2	101%	105%	104%	
